Sampled rows, rich in hits. Any-hit rate of the full collection: about 3.9%.
VDR inhibitor: Inhibitors of the vitamin D receptor (VDR): qHTS | Vitamin D3 receptor (Homo sapiens), P11473 | Potency, µM, without a hit: max response, negative = inhibition, most hits filed as inhibitors | VDR-SRC2-3 peptide fluorescence polarization, 2 h | AID 504847, 2011 | 0.93% of 400,000 active; also: % is scaled to controls: 0 for no effect and ±100 for the full control effect
Target sequence (P11473 whole entry, looked up): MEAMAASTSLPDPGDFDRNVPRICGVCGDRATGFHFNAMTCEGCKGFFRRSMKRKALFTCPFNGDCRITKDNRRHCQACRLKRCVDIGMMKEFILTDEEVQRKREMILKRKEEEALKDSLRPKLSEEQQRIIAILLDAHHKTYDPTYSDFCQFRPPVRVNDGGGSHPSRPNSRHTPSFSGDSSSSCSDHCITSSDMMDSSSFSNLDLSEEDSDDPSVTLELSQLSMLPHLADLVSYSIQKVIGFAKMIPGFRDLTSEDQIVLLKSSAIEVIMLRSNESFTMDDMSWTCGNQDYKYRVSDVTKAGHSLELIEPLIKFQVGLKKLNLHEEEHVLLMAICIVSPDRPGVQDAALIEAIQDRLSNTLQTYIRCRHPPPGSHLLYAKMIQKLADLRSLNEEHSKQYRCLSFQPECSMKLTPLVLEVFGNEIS
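FP read-out; VDR + SRC2-3 coactivator peptide; 23 nl compound by pintool; 2 h RT incubation; reagents held at 4 deg C, protected from light.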
BRCA1 expr up: qHTS Assay to Identify Small Molecule Activators of BRCA1 Expression. 1.1% of 380,000 active. AID 624202, 2012. MCF7-BRCA1-FFLuc reporter, luminescence, 48 h; response scale: scaled: vehicle 0%, 10 µM genistein 100%. Potency, µM (series often up to 46.1 µM), for the others: top-dose activation, hits mostly activators; also: nearly all actives have a fitted effect of over 80% in size
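Reporter cells (MCF7, BRCA1 promoter-firefly luciferase) received library compounds across a concentration series for 48 h. End-point luminescence was measured and concentration-effect curves derived after normalization.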
PLK1 PBD block: qHTS for Inhibitors of PLK1-PDB (polo-like kinase 1 - polo-box domain): Primary Screen; Serine/threonine-protein kinase PLK1 (Homo sapiens), P53350; Plk1 PBD binding of FITC phosphopeptide, fluorescence polarization; Potency, µM, for the others: max response, negative = inhibition, usual class: inhibitors; 2.8% of 360,000 active; AID 720504, 2013; also: series mostly up to about 57 µM; % is scaled to controls: 0 for no effect and ±100 for the full control effect; nearly all actives have a fitted effect of over 65% in size
Tb PFK inh: qHTS Assay to Find Inhibitors of T. brucei phosphofructokinase | ATP-dependent 6-phosphofructokinase (Trypanosoma brucei brucei), O15648 | T. brucei PFK, ADP-Glo luminescence | Potency, µM (series often up to 57.5 µM), for inactives: at the top dose activity, negative = inhibition, actives largely listed as inhibitors | 0.17% of 330,000 active;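 also: 0% = uninhibited 1x PFK enzyme wells and -100% = no-enzyme wells; nearly all actives have a fitted effect of over 60% in size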
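PFK 1.25 nM, F6P 0.5 mM, ATP 0.1 mM, 0.1 M TEA pH 8.0, 5 mM MgCl2, 0.01% Tween20, 0.1% BSA; 45 min RT. ADP-Glo readout. qHTS titration up to 57 uM; curves fitted, compounds curve-classed.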
* hit, by the source's call; ? = inconclusive; . = no result given; ! = not active in a repeat. Calls follow the shape of the dose curve; as a rule, active = well fitted curve in the direction sought with a large enough effect; inconclusive = small, poorly fitted or top-dose-only effect, or another doubt; inactive = no such curve, though single readings can be large; an effect the other way counts as inactive or inconclusive. Potency is read from the fitted curve at half-maximal effect.

SMILES | VDR inhibitor | BRCA1 expr up | PLK1 PBD block | Tb PFK inh
CCOc1ccc(C2C(C(N)=O)=C(C)Nc3nc(SCc4ccccc4F)nn32)cc1 (centres undefined) | -5% | 6% | . | .
COc1cccc(-c2cncnc2NCc2ccc(OC)cc2OC)c1 | -1% | . | . | .
CC1=C(/C=C/C(C)=C\C=C\C(C)=C\C(=O)O)C(C)(C)CCC1 | 56µM*! | . | . | .
Cc1ccccc1OCC(=O)Nc1ccc(NC(=O)c2ccco2)cc1 | -16% | 34% | 21µM* | 2%
O=C(Cn1cnc2c(oc3nc4c(cc32)CCCC4)c1=O)Nc1ccccc1 | -4% | 16% | -4% | -8%
O=c1oc2ccccc2c2oc3cc(O)c(O)cc3c12 | 26% | 13% | -24% | 0%
O=C(O)Cn1nc(-c2ccccc2)oc1=O | 4% | 0% | 0% | 2%
O=C1NC2CCCCC2C(=O)N1OS(=O)(=O)c1ccccc1 (centres undefined) | 16µM* | -34% | 0.75µM* | .
Cc1ccc(S(=O)(=O)N(C)C[C@@H]2Oc3ncc(C#CCC(C)C)cc3C(=O)N([C@H](C)CO)C[C@H]2C)cc1 | . | -43% | -8% | .
C=C1C(=O)OC2C1CCC(C)=C1C(=O)C3OC3(C)C12 (centres undefined) | ? | -87% | 19µM* | .
O=C(NC(c1ccc(Cl)cc1)c1ccsc1)C1CCN(Cc2cccc(Cl)c2)CC1 (centres undefined) | . | -36% | 3% | .
S=c1[nH]c2cc3ccccc3cc2[nH]1 | -8% | 15% | 30µM* | -11%
O=C(/C=C\Nc1ccc2c(c1)OCO2)c1ccc2c(c1)OCO2 | ? | 4% | 11µM* | 0%
COc1cc(/C=C2\C(=N)N3N=C(C)SC3=NC2=O)cc(OC)c1OCCOc1ccccc1C | ? | -8% | ? | -1%
COc1cc(Cl)c(C)cc1NC(=O)c1c(C)oc2nc(C)nc(N3CCCC3)c12 | 15% | . | . | .
CCN(CC)CCCNC(=O)CCC(=O)NNc1nc2ccccc2c2nc(C)nn12 | 79µM*! | -18% | -3% | -15%
COCCN(C(=O)Cn1c(C(F)(F)F)nc2ccccc21)c1c(N)n(Cc2ccccc2)c(=O)[nH]c1=O | 2% | 11% | 1% | 1%
O=[N+]([O-])c1ccc(NS(=O)(=O)c2ccc(Cl)c(Cl)c2)cc1 | . | -51% | -10% | .
COc1ccc(-c2coc3c(C(=O)NCC4CCOCC4)cccc23)c(C)c1 | . | -44% | -11% | .
COc1ccc(NS(=O)(=O)c2ccc(Oc3ncccn3)cc2)cc1 | -12% | -28% | -1% | 0%
COC(=O)c1c(NC(=O)CCC(=O)O)sc(Cc2ccccc2)c1C | -15% | -22% | ? | -3%
C=CCOn1c(=O)c(-c2cccs2)[n+]([O-])c2ccccc21 | -11% | -40% | 0.84µM* | -3%
Nc1nc(CN2CCOCC2)cs1 | ? | 11% | 24µM* | 4%
COc1ccc2ccccc2c1-c1c(OC)ccc2ccccc12 | -2% | . | . | .
CCOC(=O)c1ccc(NC(=O)CCc2c(C)nc3c(c(C)nn3C)c2C)cc1 | 5% | 21% | . | .
SMILES | VDR inhibitor | BRCA1 expr up | PLK1 PBD block | Tb PFK inh
Cc1c(C(=O)NNC(=O)c2csc(N3CCOCC3)n2)oc2ccc(Br)cc12 | . | -11% | -8% | .
CCC1CCCCN1C(=O)c1ccc2nc(Cc3ccc(OC)cc3)oc2c1 (centres undefined) | 3% | 11µM* | 4% | 3%
CC1=CC(c2ccccc2)=Nc2ccc(C)cc2N1 | -6% | 7.1µM* | -5% | -8%
O=C(NC1CCCCC1)c1cc(-c2ccc(O)cc2)on1 | -2% | ? | -6% | 0%
CC(=O)N1CCc2c(sc(NC(=O)C3COc4ccccc4O3)c2C(N)=O)C1 (centres undefined) | ? | -1% | 19µM* | -5%
COc1ccc(S(=O)(=O)Nc2cccc(-c3ccc4nncn4n3)c2)c(OC)c1 | ? | -20% | 17µM* | -22%
Cc1ccc(C2c3cccn3CCN2S(=O)(=O)c2ccc([N+](=O)[O-])cc2)cc1 (centres undefined) | -3% | . | . | .
C=CCNC(=O)CCc1nnc(C2(c3ccc(Cl)cc3)CCC2)o1 | -5% | 13µM* | -11% | 3%

Assay outcomes as filed in PubChem.
